High-throughput results as filed in PubChem.
Hits are enriched below; roughly 1.2% of the tested compounds scored in any of these assays.
TLR9-MyD88 block: inhibitors of TLR9-MyD88 association in cells, primary screen, cell-based, CHO, BLA complementation, fluorescence. inhibition, % at 4.98 µM. Toll-like receptor 9 (Homo sapiens) + Myeloid differentiation primary response protein …. AID 504734, 2011. CCF4 FRET ratio. actives 0.21% (n = 340,000);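 active = inhibition above the mean over all tested compounds plus 3 SD, cut at about 21% in these data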;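 also: 0% = DMSO only wells and 100% = clavulanate BLA inhibitor control wells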
TLR4-MyD88 BLA: inhibitors of TLR4-MyD88 association in cells, primary screen, cell-based, HeLa CL3-4, BLA complementation, FRET ratio; inhibition, % at 8.4 µM; Toll-like receptor 4 (Homo sapiens) + Myeloid differentiation primary response protein …; HeLa CL3-4 TLR4/MyD88 BLA complementation; actives 0.18% (n = 200,000); in the data active = inhibition above about 25%;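 also: 0% = vehicle and 100% = reference inhibitor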
NOD2 RIPK2 PPI: NOD2-RIPK2 binding disruptors in cells, primary screen, fluorescence, CHO cells, BLA complementation. CCF4 ratio. AID 624267, 2012. inhibition, % at 4.98 µM. Receptor-interacting serine/threonine-protein kinase 2 (Homo sapiens), O43353. actives 0.38% (n = 360,000); in the data active = inhibition above about 21%;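 also: 0% = vehicle only and 100% = reference blocker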
ABHD5-PLIN5 inh: ABHD5-PLIN5 interaction inhibitors, primary screen, cell lysate, split luciferase complementation, luminescence; Perilipin-5 (Homo sapiens) + 1-acylglycerol-3-phosphate O-acyltransferase ABHD5 (Homo …; Split G. princeps luciferase complementation, 4 h; inhibition, % at 4 µM; actives 0.78% (n = 360,000);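 active = inhibition above the mean inhibition across every tested compound plus 3 SD, cut at about 22% in these data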;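 also: 0% = DMSO only wells and the 100% control is not disclosed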
ABHD5-PLIN5 conf: ABHD5-PLIN5 interaction inhibitors, confirmation, biochemical, luminescence | actives 67% (n = 2,200) | shares compounds with ABHD5-PLIN5 inh | inhibition, % at 4 µM; in the data active = inhibition above about 23%;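 also: 0% = DMSO vehicle wells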
HNF4 counter: HNF4 dimerization inhibitors, counter-screen for ABHD5-PLIN5 interaction inhibitor project, biochemical, split-luciferase complementation, luminescence | shares compounds with ABHD5-PLIN5 inh | inhibition, % at 4 µM | actives 77% (n = 2,200);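 active = mean inhibition across replicate wells exceeding the computed hit threshold, cut at about 13% in these data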;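 also: light from luciferase halves that rejoin when HNF4 fusion proteins dimerize; 0% = DMSO only wells and the 100% control is not given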
Target sequence (P41235 whole entry, looked up, the tested form may be a part): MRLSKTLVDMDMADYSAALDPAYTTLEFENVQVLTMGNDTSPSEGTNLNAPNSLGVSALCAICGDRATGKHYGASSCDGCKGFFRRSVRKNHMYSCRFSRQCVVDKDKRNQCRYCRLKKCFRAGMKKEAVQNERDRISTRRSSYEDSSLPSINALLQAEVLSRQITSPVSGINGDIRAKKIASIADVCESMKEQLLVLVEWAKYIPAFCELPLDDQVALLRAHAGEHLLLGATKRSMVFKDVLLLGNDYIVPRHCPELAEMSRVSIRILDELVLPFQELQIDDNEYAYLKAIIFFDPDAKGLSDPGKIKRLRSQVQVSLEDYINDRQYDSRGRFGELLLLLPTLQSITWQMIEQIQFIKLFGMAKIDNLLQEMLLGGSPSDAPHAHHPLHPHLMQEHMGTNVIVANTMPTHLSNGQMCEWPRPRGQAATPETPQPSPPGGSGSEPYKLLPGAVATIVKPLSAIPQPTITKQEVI
Numbers without * were called inactive; nt = no result given.

SMILES	TLR9-MyD88 block	TLR4-MyD88 BLA	NOD2 RIPK2 PPI	ABHD5-PLIN5 inh	ABHD5-PLIN5 conf	HNF4 counter
COc1cc(/C=C/C(=O)c2ccc3c(c2)OCCO3)cc(Br)c1OCC(=O)N(C)C	11	nt	16	40*	74*	73*
Cc1cccnc1NC(=O)CCc1nnc2ccc(NCc3ccco3)nn12	-6	nt	-32	32*	11	6
Cc1ccc(-c2nc3c(c(=O)c4ccccc4n3C)c(=O)n2Cc2ccco2)cc1	-4	nt	1	37*	19	13*
O=c1ccc2cc3c(-c4ccccc4)coc3cc2o1	7	nt	1	-6	nt	nt
CN(C)CCCN(C(=O)CCSc1ccccc1)c1nc2cc3c(cc2s1)OCO3	-7	-8	6	27*	15	19*
COc1ccc(C(=Cc2ccccc2[N+](=O)[O-])C(=O)O)cc1	-9	nt	-6	-1	nt	nt
Cc1ccc(Oc2c(C(N)=O)cc([N+](=O)[O-])cc2[N+](=O)[O-])cc1	8	-8	-3	63*	95*	74*
C#CCOCCOCCOCCNc1nc(N2CCN(C(=O)CCCCCCCCCCNC(=O)[C@@H](CCC(=O)O)n3cc(CCCCCN)nn3)CC2)nc(N2CCN(C(=O)CCCCCCCCCCNC(=O)[C@@H](CCC(=O)O)n3cc(CCCCCN)nn3)CC2)n1	-11	nt	2	14	nt	nt
COc1ccc(S(=O)(=O)N2CCCCC2)cc1NC(=O)c1ccc(OC)c(OC)c1	3	nt	3	-8	nt	nt
CCc1cc2c(-c3ccccc3)cc(=O)oc2cc1OC(C)C(C)=O (stereo not drawn)	2	nt	8	-5	nt	nt
Nc1ccccc1SC(CC(=O)c1ccccc1)c1ccc([N+](=O)[O-])cc1 (stereo not drawn)	-4	nt	7	71*	70*	85*
Oc1c(CN2CCOCC2)cc(CN2CCOCC2)c(O)c1CN1CCOCC1	-4	nt	-4	55*	79*	108*
Cc1ccc(CN2C(=O)CCC2(C)c2nnnn2-c2ccc3c(c2)OCCO3)cc1 (stereo not drawn)	nt	nt	-12	-1	nt	nt
O=C(CN1CCC2(CC1)OCCO2)c1ccc2cc[nH]c2c1	2	-13	5	102*	5	10
Cc1scc(C(=O)NCc2ccco2)c1-c1ccccc1	4	7	-7	28*	23*	22*
CC(C)(C)c1cc(Cl)ccc1OCCn1ccnc1	3	nt	2	-1	nt	nt
COc1ccc(CNC(=O)[C@@H](NC(=O)C2CCN(S(=O)(=O)c3ccc(C)cc3)CC2)C(C)C)cc1OC	-1	nt	-12	6	nt	nt
CC(=O)C(=Cc1ccc(-c2ccccc2)cc1)C(=O)c1ccccc1	nt	nt	-7	95*	98*	96*
CCN(CC)CCc1nc(-c2ccccc2)no1	14	nt	-1	56*	84*	43*
COc1ccc(C(C(=O)Nc2c(C)cccc2C)n2c(=O)c(-c3ccccc3)nc3ccccc32)cc1 (stereo not drawn)	nt	nt	-3	-4	nt	nt
Cn1c(-c2ccccc2)c(C(=O)CCl)c2ccccc21	0	19	-2	24*	37*	22*
Cc1cc2c(c(=O)n1CCCn1ccnc1)C(c1ccco1)C(C#N)=C(N)O2 (stereo not drawn)	-2	-1	13	13	nt	nt
COC(=O)c1ccc(NC(=O)CCc2nnc3ccc(NCc4ccco4)nn23)cc1	-7	nt	-7	57*	14	14*
Cc1cc(C(=O)OCC(=O)c2ccc3c(c2)OCCO3)c(C)o1	6	5	-5	-4	nt	nt
C[C@@H]1CNC(=O)c2c(C(=O)NC3CCN(C(=O)OC(C)(C)C)CC3)ncn21	nt	nt	-5	-1	nt	nt
SMILES	TLR9-MyD88 block	TLR4-MyD88 BLA	NOD2 RIPK2 PPI	ABHD5-PLIN5 inh	ABHD5-PLIN5 conf	HNF4 counter
CSC1=NC(C)(C)C=C(/C=C/c2ccc(Cl)cc2)N1	-1	-6	-8	24*	45*	43*
COc1ccc(/C=C2\CCc3ccccc3C2=O)cc1OC	-6	-18	2	-1	nt	nt
CCn1c(-c2ccccc2)c(C(=O)CCl)c2ccccc21	-18	17	0	-2	nt	nt
C#CCOc1c(/C=C\c2nc(O)c([N+](=O)[O-])c(=O)[nH]2)cc(Br)cc1OC	-1	nt	8	46*	83*	74*
C[C@H]1CCC[C@@]2(O[C@H](CCO)C[C@H](O)[C@H]2O)O1	3	nt	-31	-4	nt	nt
O=C(Nc1nc2ccccc2s1)c1cc(-c2ccco2)nc2ccccc12	5	16	-7	27*	22*	14*
COc1cccc(C2CC(c3ccc(Cl)cc3Cl)Nc3nc(N)nn32)c1 (stereo not drawn)	2	4	13	21	nt	nt
CCS(=O)(=O)Nc1ccc(C(=O)OC)cc1	1	6	1	1	nt	nt
O=C1C(Cl)=C(Nc2ccccc2)C(=O)c2ccccc21	-3	-3	5	4	nt	nt
C#CCOCCOCCOCCNc1nc(N2CCN(C(=O)CCCCCCCCCCNC(=O)[C@H](CCCCN)n3cc(CCCC(=O)O)nn3)CC2)nc(N2CCN(C(=O)CCCCCCCCCCNC(=O)[C@H](CCCCN)n3cc(CCCC(=O)O)nn3)CC2)n1	2	nt	-6	14	nt	nt
COC(CNC(=O)C(=O)NCC1CCCN1S(=O)(=O)c1cccs1)OC (stereo not drawn)	-1	nt	1	10	nt	nt
O=S(=O)(CS(=O)(=O)c1ccccc1)c1ccccc1	-4	nt	-15	2	nt	nt
O=C(O)c1ccc(N/N=C/C2=C(N3CCOCC3)C(=C\c3ccccc3)/CC2)cc1	12	nt	-4	25*	17	42*
Cc1ccc(/C=N/N2CCN(C3c4ccccc4-c4ccccc43)CC2)o1	7	nt	15	26*	8	13*
O=C(CCCn1cc([N+](=O)[O-])cn1)NC1CCCCCC1	-3	-9	-6	99*	-5	5
O=C(C=Cc1cccs1)c1ccccc1	-5	nt	-6	28*	50*	45*
Clc1ccc2nc(-c3ccco3)c(Cc3ccccc3)n2c1	nt	nt	2	55*	58*	72*
COc1ccc(-c2nnn(Cc3ccccc3)n2)cc1OC	-8	nt	5	-2	nt	nt
CCCNC(=O)Nc1ccc2c(c1)N(C)C(=O)c1ccccc1S2	-3	-6	-9	33*	54*	4
N#Cc1c(Nc2ccccc2C(F)(F)F)s[nH]c1=O	nt	nt	-53	16	nt	nt
CC1CCC/C=C/C(=O)c2c(O)cc(O)cc2CC(=O)O1 (stereo not drawn)	-3	nt	13	32*	54*	70*
Cc1oc(=O)c(NC(=O)c2cccc(Cl)c2)cc1C(=O)c1ccccc1	1	4	2	34*	18	100*
CCOc1ccc(S(=O)(=O)N(C(=O)c2ccco2)c2cc3sc(=O)oc3c3ccccc23)cc1	-15	3	-2	35*	-62	34*
CCn1c(C)c(CS(=O)(=O)c2ccccc2)[nH]c1=O	-12	-10	6	34*	57*	77*
